# PLK1 PBD block: qHTS for Inhibitors of PLK1-PDB (polo-like kinase 1 - polo-box domain): Primary Screen; 2.8% of 360,000 active; Plk1 PBD binding of FITC phosphopeptide, fluorescence polarization; Potency, µM, for inactives: max response, negative = inhibition, usual class: inhibitors; Serine/threonine-protein kinase PLK1 (Homo sapiens), P53350; also: series mostly up to about 57 µM; nearly all actives have a fitted effect of over 65% in size
# RORgamma inh: qHTS for inhibitors of ROR gamma transcriptional activity | AID 2551, 2010 | 5.4% of 310,000 active | Drosophila S2 Gal4-RORgamma UAS-luciferase reporter, 20 h | Potency, µM (highest dose often 53.6 µM), for the others: at the highest dose activity change, negative = inhibition, hits mostly inhibitors | Nuclear receptor ROR-gamma (Mus musculus), P51450; also: nearly all actives have a fitted effect of over 60% in size
# Target sequence (P51450 whole entry, looked up, the tested form may be a part): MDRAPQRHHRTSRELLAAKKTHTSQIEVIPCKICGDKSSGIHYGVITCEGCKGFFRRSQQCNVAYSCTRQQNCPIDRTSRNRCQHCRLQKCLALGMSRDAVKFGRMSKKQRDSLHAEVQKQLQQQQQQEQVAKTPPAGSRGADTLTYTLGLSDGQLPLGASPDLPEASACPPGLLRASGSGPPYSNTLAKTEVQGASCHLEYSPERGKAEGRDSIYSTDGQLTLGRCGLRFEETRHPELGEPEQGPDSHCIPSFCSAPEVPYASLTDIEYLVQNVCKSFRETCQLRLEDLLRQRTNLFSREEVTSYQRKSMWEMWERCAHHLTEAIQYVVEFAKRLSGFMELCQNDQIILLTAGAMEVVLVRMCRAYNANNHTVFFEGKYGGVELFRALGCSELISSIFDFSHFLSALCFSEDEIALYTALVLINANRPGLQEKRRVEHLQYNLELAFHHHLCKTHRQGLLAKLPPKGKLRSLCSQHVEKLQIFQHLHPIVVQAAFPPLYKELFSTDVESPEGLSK
#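 Stably transfected Drosophila Schneider cells are the test system, with ROR gamma fused to Gal4 and luciferase under UAS control; luminescence is read after 20 hr of 700 uM copper sulfate induction at ambient temperature.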
# ALDH1A1 inh: qHTS Assay for Inhibitors of Aldehyde Dehydrogenase 1 (ALDH1A1); Aldehyde dehydrogenase 1A1 (Homo sapiens), P00352; Purified ALDH1A1, NADH fluorescence, propionaldehyde substrate; Potency, µM (highest dose often 75.3 µM), for inactives: at the top dose activity, negative = inhibition, actives largely listed as inhibitors; 7.3% of 220,000 active; AID 1030, 2008; active = well fitted inhibition curve with a large enough effect, not every such curve was filed as active; inconclusive = small, poorly fitted or top-dose-only effect, or another doubt; inactive = no such curve, though single readings can be large or run the other way;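 also: plate controls were no enzyme wells and a reference inhibitor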
# VP16 counter: VP16 counterscreen qHTS for inhibitors of ROR gamma transcriptional activity; Potency, µM (doses to about 53.6 µM), without a hit: top-dose activity, negative = inhibition, hits mostly inhibitors; Drosophila S2 Gal4-VP16 UAS-luciferase, luminescence, 20 h; 3.5% of 310,000 active;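 also: Gal4-VP16 expression switched on by copper sulfate through the metallothionein promoter; nearly all actives have a fitted effect of over 50% in size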
# Sfp inh: qHTS Assay for Inhibitors of Bacillus subtilis Sfp phosphopantetheinyl transferase (PPTase) | 4'-phosphopantetheinyl transferase ffp (Bacillus subtilis), Q9F4F7 | Biochemical Sfp PPTase activity, qHTS | Potency, µM, for the others: largest response in the series, negative = inhibition, hits mostly inhibitors | 3.5% of 310,000 active;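 also: the enzyme is Sfp with the accession as filed and its product quenches rhodamine fluorescence; 0% = enzyme reaction without inhibitor and -100% = no enzyme wells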
#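 Fluorescence-quenching assay: 15 nM Sfp-PPTase preincubated 15 min at room temperature with compound, then 5 uM rhodamine-CoA and 12.5 uM BHQ-2-labelled YbbR peptide added. Fluorescence (ex 525/em 598 nm) read at start and after 30 min; difference gives rate.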
# An asterisk follows results filed as active; ? = inconclusive; . = no result shown; ! = not active in a repeat; [ ] = another dose, or the depositor's remark. This is a sample that favours compounds with a hit; in the whole collection about 12% have one here. Unless noted, calls follow the shape of the dose curve; as a rule, active = well fitted curve in the direction sought with a large enough effect; inconclusive = small, poorly fitted or top-dose-only effect, or another doubt; inactive = no such curve, though single readings can be large; an effect the other way counts as inactive or inconclusive. Unless noted, % is scaled to controls: 0 for no effect and ±100 for the full control effect; potency is read from the fitted curve at half-maximal effect.
SMILES,PLK1 PBD block,RORgamma inh,ALDH1A1 inh,VP16 counter,Sfp inh
CC[C@@H]1CN2CCc3cc(OC)c(OC)cc3[C@H]2C[C@@H]1C[C@H]1NCCc2cc(OC)c(OC)cc21,.,0.56µM*,8%[20.9 µM],?,2%
NC(N)=N/N=C/c1c(Cl)cccc1Cl,-10%,-9%[10 µM],-2%,4%,100µM*!
CCCCOc1ccc(CC2C(=O)N(C)C(=O)N(C)C2=O)cc1,?,26%,13%,-6%,?
CCn1c(O)c(C=NCc2ccccc2)c(=O)[nH]c1=S,5%,0%,8%,-1%,5%
O=C(c1ccccc1)C(CN1CCCC1)c1ccccc1 (stereo not drawn),-12%,5.6µM*,?,4.5µM*,-22%
Nc1ccc(S(=O)(=O)c2ccc(NCN3C(=O)NC(=O)C(=O)C3=O)cc2)cc1,.,.,9%[13.5 µM],.,.
O=C(NCP(=O)(O)O)c1cccnc1,.,.,7%[13.5 µM],.,.
CC(C)(C)OOC(=O)c1ccccc1,.,-18%,?,-7%,.
O=C(CSc1nnc(NC(=O)c2ccccc2[N+](=O)[O-])s1)NCc1ccco1,-14%,?,.,6%,18%
COc1ccccc1CN1CCCC2(CCN(C(=O)Oc3ccccc3)CC2)C1,.,-23%,-10%,7%,16%
CCNC(=O)CCSc1nc2cc(Cl)ccc2o1,-6%,16%,6%,?,19%
COc1ccc(F)cc1C(=O)C1CCCN(Cc2ccc(O)cc2)C1 (stereo not drawn),0%,?,.,-1%,7%
C/C(CC(=O)N1CCN(C=O)CC1)=N\NC(=O)c1cccc([N+](=O)[O-])c1,-15%,-28%,25µM*,-20%,-9%
CNC1C2CN3CCC(O2)C13 (stereo not drawn),.,-4%,-3%,-9%,1%
c1ccc(N=Nc2ccccc2)cc1,.,31%,?,3%,9%
O=Cc1cn(Cc2ccc(Br)cc2)c2ccccc12,1%,40%,.,-6%,-8%
CCC(C)N1C(=O)/C(=C\c2cnc(N(C)C)nc2)C(=O)NC1=S (stereo not drawn),6.7µM*,-17%,-9%,4%,50µM*
CCN(CCO)c1ccc(N=Cc2c(O)n(C)c(=S)[nH]c2=O)cc1,20%,-3%,.,-4%,40µM*
O=c1ccc(=O)[nH][nH]1,.,6%,?,20%,.
CNc1ccc(C(=O)CC(O)CCC(C)C2OC(=O)CC(O)CC(=O)CC(O)CC(O)CC(O)CC(O)CC3(O)CC(O)C(C(=O)OC)C(CC(O[C@@H]4OC(C)C(O)C(N)C4O)/C=C/C=C/C=C/C=C/C=C/C=C/C=C/C2C)O3)cc1 (stereo partly drawn),.,-4%,-4%,-9%,-14%
O=[N+]([O-])CCO,0%,17%,18µM*,4%,.
COC(=O)C1C(c2ccccc2)C2C(=O)c3c(OC)cc(OC)cc3O[C@@]12c1ccc(OC)cc1 (stereo partly drawn),.,4%[10 µM],?,-10%[10 µM],11%
CCON=O,.,-7%,.,4%,-2%
CCn1ccnc1CN1CCCC(C(=O)c2ccc(OC)cc2OC)C1 (stereo not drawn),-6%,3.5µM*,0%,6.3µM*,0%
Clc1cc(Cl)c(Cl)c(Cl)c1,.,14%,?,-16%,.
SMILES,PLK1 PBD block,RORgamma inh,ALDH1A1 inh,VP16 counter,Sfp inh
CN(C)C(=Nc1ccccc1)P(=S)(N(C)C)N(C)C,-5%,10µM*,-8%,-6%,-8%
C(=C\c1ccccc1)/CN1CCN(CCOC(c2ccccc2)c2ccccc2)CC1,.,.,-5%,.,56µM*
CN1C(=O)C(Cc2ccsc2)C(=O)N(C)C1=O,?,-13%,13µM*,-5%,28µM*
CCn1ccnc1CN1CCCC(C(=O)c2cc(F)ccc2OC)C1 (stereo not drawn),-9%,2µM*,-13%,16µM*,?
CCOCCSc1nc2c(c(-c3cccs3)c1C#N)CC/C2=C/c1cccs1,-25%,-43%,?,?,35µM*
COc1cccc([C@@]2(O)CCCCC2CN(C)C)c1 (stereo partly drawn),.,-3%,.,-2%,17%
CC(C)CN1CCC2(CC1)CCN(C(=O)Oc1ccccc1)CC2,.,-5%,4%,-13%,20%
CN1C(=O)C(=Cc2ccc(Sc3ccccc3)o2)C(=O)N(C)C1=O,?,?,?,2%,6%
CN(C)CCN=Cc1c(O)n(Cc2ccco2)c(=O)[nH]c1=O,-3%,-2%,0%,-6%,-10%
NC(=O)CF,.,-4%,.,3%,11%
CCCCN1C(=O)NC(=O)/C(=C/c2cnc(SC)nc2)C1=O,8.4µM*,-24%,30%,6%,25µM*
Nc1ccc2c3c(cccc13)-c1ccccc1-2,9.5µM*,.,.,.,.
OC1(c2ccc(F)cc2)CC2CCC(C1)N2Cc1nnnn1C1CCCC1 (stereo not drawn),-1%,1%,2µM*,-6%,15%
CC(C)(O)[C@@H]1C2OC(=O)[C@@H]1[C@]1(O)C[C@H]3O[C@]34C(=O)O[C@H]2[C@]14C,.,?,?,-13%,13%
CCOP(=O)(/C=C(\Cl)c1ccccc1)C(O)c1ccc(F)cc1 (stereo not drawn),21µM*,0%,.,-8%,12%
Oc1ccccc1-c1ccccc1,.,?,18µM*,2%,13%
COc1ccc(C(=O)C2CCCN(Cc3cccc(C)n3)C2)c(OC)c1 (stereo not drawn),-1%,?,.,-22%,3%
O=C1/C(=C/c2cc3c(cc2Cl)OCO3)N2CCC1CC2,.,0%,13µM*,-15%,8%
O=C1CC[C@@]2(O)C3Cc4ccc(O)c5c4C2(CCN3CC2CC2)[C@H]1O5 (stereo partly drawn),.,15%[10 µM],0%,2%,13%
Cc1ccc(O)c(C(CCN(C(C)C)C(C)C)c2ccccc2)c1 (stereo not drawn),.,-12%,6%,4%,9%
CN(C)/C=C1/C(=O)NC(=O)N(CCNc2ncc(C(F)(F)F)cc2Cl)C1=O,?,12%,?,6%,-12%
[CH3][Hg][Cl],.,0.89µM*,0.71µM*,0.71µM*,.
Cc1cc2oc(=O)cc(-c3ccccc3)c2c(C)c1-c1ccc(CO)cc1,0%,-3%,?,-8%,126µM*
CSc1ncc(/C=C2/C(=O)NC(=O)N(C3CCCCC3)C2=O)cn1,11µM*,0%,4%,-9%,40µM*
CC[C@H]1CN2CCc3cc(OC)c(OC)cc3[C@H]2C[C@@H]1C[C@H]1NCCc2c1[nH]c1ccc(O)cc21,.,.,5%[13.5 µM],.,.
SMILES,PLK1 PBD block,RORgamma inh,ALDH1A1 inh,VP16 counter,Sfp inh
C=Cn1ccnc1P(=S)(c1nccn1C=C)c1nccn1C=C,-10%,-38%,-23%,9%,-18%
O=C(CCCc1nc(-c2ccc(Cl)cc2)no1)NCC1CCCO1 (stereo not drawn),-23%,4%,.,13µM*,23%
Fc1ccccc1CCNCc1cccc2ccccc12,-3%,?,-6%,20µM*,-31%
C=CC=O,.,-5%,0.022µM*,-22%,.
NC(=O)CSP(=O)(c1ccccc1)c1ccccc1,?,6%[0.365 µM],-11%,.,16µM*
CN1C(=O)C(Cc2ccc3c(c2)OCO3)C(=O)N(C)C1=O,.,-17%,24µM*,-12%,?

# Source: PubChem (National Center for Advancing Translational Sciences (NCATS))
